Laboratory results: PubChem BioAssay
Values without a mark were called inactive.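 The calls were made as follows: active = viability loss from added drug above about 55%, and viability with drug at most 40%, in both replicates (limit read from the data, passing the limit was not always enough); inconclusive = both conditions met in only one replicate; inactive = neither replicate meets both conditions.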

assay: reversal of MRP1-mediated doxorubicin resistance, pilot screen, H69AR cells, doxorubicin co-treatment (AID 601); conditions: H69AR cells + 2 uM doxorubicin, CellTiter-Glo, 72 h; at 10 µM; active compounds read high

For `CCCCN=CC1=C(O)C(C(=O)OC)C(C)(C)CC1=O` (stereo not given), which differential viability (reversal) is on record?
Its differential viability (reversal) is 4.54%.

With `Cc1ccc(C)c(C(=O)CC2(O)C(=O)N(C)c3ccccc32)c1` (stereo not given) as the molecule, how does the differential viability (reversal) read?
Its differential viability (reversal) is 10.1%.

For `CC(=O)C1=C(C)Nc2ncnn2C1c1cccc(OCc2ccccc2)c1` (stereo not given), which differential viability (reversal) is on record?
The differential viability (reversal) was -5.64%.

With `Cc1ccc(C(=O)CC2(O)C(=O)N(C)c3ccc(Br)cc32)c(C)c1` (stereo not given) as the molecule, how does the differential viability (reversal) read?
The differential viability (reversal) was -16.9%.

Which differential viability (reversal) does the source give for `Fc1cccc(Nc2ncnc3c2cnn3-c2ccccc2)c1` here?
Its differential viability (reversal) is -31.6%.

For `COc1ccc(NC(=O)NCCN2C(=O)C3C4C=CC(C4)C3C2=O)cc1` (stereo not given), which differential viability (reversal) is on record?
The differential viability (reversal) was 3.28%.

With `Cc1ccc(C)c(NC(=O)CSc2nnc(-c3ccccc3)o2)c1` as the molecule, how does the differential viability (reversal) read?
Its differential viability (reversal) is 9.51%.

With `O=C(NCCCN1CCOCC1)c1cc(-c2ccc(O)cc2)on1` as the molecule, how does the differential viability (reversal) read?
The differential viability (reversal) was 5.84%.

Which differential viability (reversal) does the source give for `CCOC(=O)c1ccc(NC(=O)Cn2cc3c(n2)CCC(C)C3)cc1` (stereo not given) here?
Its differential viability (reversal) is -7.62%.

For `N#C/C(C(=O)N1CCOCC1)=C1/SC=C(c2ccccc2)N1c1ccccc1`, which differential viability (reversal) is on record?
Its differential viability (reversal) is 4.83%.

With `COc1ccc(C(=O)c2coc3ccc(O)c(CN4CCCCC4)c23)cc1` as the molecule, how does the differential viability (reversal) read?
Its differential viability (reversal) is -0.2%.

Which differential viability (reversal) does the source give for `CCn1c(C(=O)N2CCC(C(=O)N3CCN(c4ccccn4)CC3)CC2)cc2sccc21` here?
Its differential viability (reversal) is 32.9%.

Which differential viability (reversal) does the source give for `CCOC(=O)N1CCN(Cc2nc3c(c(=O)n(C)c(=O)n3C)n2Cc2ccccc2)CC1` here?
Its differential viability (reversal) is 10.5%.

With `CN1CCN(C(=O)c2ccc(CS(=O)(=O)c3c(Cl)cccc3Cl)o2)CC1` as the molecule, how does the differential viability (reversal) read?
Its differential viability (reversal) is 8.46%.

For `CN(C)CCCN1C(=O)c2oc3ccc(Cl)cc3c(=O)c2C1c1cccnc1` (stereo not given), which differential viability (reversal) is on record?
The differential viability (reversal) was 3.07%.
